PAX8 reporter – inhibitors of PAX8-driven TPO luciferase reporter, primary screen, RMG-I cells, single concentration | SteadyGlo, 24 h | inhibition, % at 12.6 µM | 360,000 tested, 1.2% active | AID 652154, 2013;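 active means mean replicate inhibition at least 60% with every replicate also reaching 60%; inconclusive means only one of the two criteria is met; inactive means mean below 60% and not all replicates reaching 60%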;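 further: luciferase light reporting Pax8 driven TPO promoter activity; plate controls were median of neutral control wells for no effect and mitoxantrone controls for full effect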
N-glyco inh – increase of ERlucT glycosylation luciferase signal, primary screen, N-linked glycosylation inhibitor project, D54 ERlucT cells, luminescence, set 2. D54 ERlucT glycosylation luciferase reporter, 24 h; percent of 100 nM tunicamycin response. reporter increase, % at 12.5 µM. 360,000 tested, 0.23% active. AID 588692, 2011;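 active means mean luciferase reporter signal, scaled so untreated is 0 and the glycosylation-blocking control 100, at or above a set limit in every replicate; inconclusive means mean reaches the limit but not every replicate does; inactive means mean below the limit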;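 further: luciferase carries N-glycosylation sites so blocking glycosylation raises the light; 0% = median of neutral control wells and 100% = median of 100 nM tunicamycin wells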
Shn3 3UTR inh – reduction of Shn3 3'UTR firefly luciferase signal, primary screen, Schnurri-3 inhibitor project, cell-based, Clone20 osteoblasts, set 2; Clone20 osteoblast Shn3 3'UTR firefly luciferase, 24 h; inhibition, % at 12.5 µM; 360,000 tested, 0.52% active;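 active means mean inhibition of at least 75% with every replicate also reaching 75%; inconclusive means mean inhibition at least 75% but some replicate below; inactive means mean inhibition below 75%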;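 further: 0% = median of neutral control wells and 100% = pilot-screen positive control compound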
LMP1 NFkB inh – EBV LMP1-driven NF-kappaB luciferase reporter inhibitors, primary screen, cell-based, luminescence, single point. LMP1-induced NF-kappaB luciferase reporter cells. inhibition, % at 12.5 µM. 350,000 tested, 0.69% active. AID 504558, 2011; in the data active means inhibition above about 41%; inconclusive means no clear call, values can overlap the other calls;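 further: 0% = neutral control wells and 100% = reference inhibitor control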
Env fusion inh – inhibitors of HIV-1 Env-driven cell-cell fusion, primary screen, HeLa-JRFL effector, CEM21 target cells, luciferase. inhibition, % at 12.3 µM. 360,000 tested, 1.1% active;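 active means mean replicate inhibition score of at least 50 and every replicate individually at or above 50; inconclusive means only one of the two criteria met; inactive means mean below 50 and not all replicates reaching 50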;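 further: 0% = plate neutral controls and 100% = maraviroc near 300 nM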
NSD2 inh – NSD2 histone methyltransferase inhibitors, primary screen, biochemical, AlphaScreen, single concentration, set 2 | 310,000 tested, 0.54% active | NSD2 peptide methylation, 120 min | AID 743445, 2014 | inhibition, % at 12.5 µM; in the data active means inhibition above about 50%
Target sequence (O96028 whole entry, looked up): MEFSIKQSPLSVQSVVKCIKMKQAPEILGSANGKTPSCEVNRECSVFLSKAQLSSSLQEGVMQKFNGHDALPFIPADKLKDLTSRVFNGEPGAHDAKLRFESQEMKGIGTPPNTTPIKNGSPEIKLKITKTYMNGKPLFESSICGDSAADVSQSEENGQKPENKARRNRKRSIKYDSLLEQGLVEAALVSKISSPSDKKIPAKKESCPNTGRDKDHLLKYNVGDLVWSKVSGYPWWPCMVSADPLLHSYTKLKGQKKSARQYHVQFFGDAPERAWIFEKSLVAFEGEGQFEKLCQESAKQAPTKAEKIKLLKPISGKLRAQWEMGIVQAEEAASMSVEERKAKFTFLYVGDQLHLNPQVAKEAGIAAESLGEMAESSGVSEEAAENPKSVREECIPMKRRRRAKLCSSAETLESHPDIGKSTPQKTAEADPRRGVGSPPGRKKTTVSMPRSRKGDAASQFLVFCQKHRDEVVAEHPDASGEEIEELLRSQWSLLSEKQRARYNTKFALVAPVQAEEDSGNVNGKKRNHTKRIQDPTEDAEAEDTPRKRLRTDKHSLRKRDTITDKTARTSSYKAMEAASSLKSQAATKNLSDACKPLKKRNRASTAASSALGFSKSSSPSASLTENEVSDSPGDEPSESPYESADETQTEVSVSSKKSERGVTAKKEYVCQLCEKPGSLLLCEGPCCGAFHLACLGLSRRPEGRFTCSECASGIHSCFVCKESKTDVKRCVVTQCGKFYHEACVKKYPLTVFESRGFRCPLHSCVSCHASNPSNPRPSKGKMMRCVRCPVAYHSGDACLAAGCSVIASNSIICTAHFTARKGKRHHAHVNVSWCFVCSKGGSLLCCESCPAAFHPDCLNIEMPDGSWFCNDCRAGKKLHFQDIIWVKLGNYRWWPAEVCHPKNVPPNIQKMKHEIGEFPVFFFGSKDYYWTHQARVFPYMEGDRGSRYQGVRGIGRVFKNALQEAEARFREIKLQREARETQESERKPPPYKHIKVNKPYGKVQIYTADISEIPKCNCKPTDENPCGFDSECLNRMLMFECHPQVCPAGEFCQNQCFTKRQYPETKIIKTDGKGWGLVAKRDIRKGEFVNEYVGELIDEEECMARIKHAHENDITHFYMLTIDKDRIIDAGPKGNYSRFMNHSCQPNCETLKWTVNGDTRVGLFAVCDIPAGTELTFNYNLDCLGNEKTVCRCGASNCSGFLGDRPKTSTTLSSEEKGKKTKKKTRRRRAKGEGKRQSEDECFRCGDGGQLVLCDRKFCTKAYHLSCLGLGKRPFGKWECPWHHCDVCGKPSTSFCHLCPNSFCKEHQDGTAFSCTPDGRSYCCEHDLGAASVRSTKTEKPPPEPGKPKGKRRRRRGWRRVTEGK
* marks the source's active call; other numbers are inactive results; i = inactive; u = inconclusive; x = not tested or not shown; [ ] = dose if it differs, or a comment. The list is not random: actives were taken first. Their share in the collection is about 2.8%.

SMILES	PAX8 reporter	N-glyco inh	Shn3 3UTR inh	LMP1 NFkB inh	Env fusion inh	NSD2 inh
CN1C(=O)c2cc(NC(=O)NC3CCCC3)ccc2OC[C@@H]2O[C@H](CC(=O)O)CC[C@H]21	6.2	x	x	x	x	x
CN1C(=O)c2cc(NC(=O)c3cccc(Cl)c3)ccc2OC[C@@H]2O[C@H](CC(=O)NC3CCCCC3)CC[C@@H]21	76.2*	x	x	x	56.6*[16.7 µM]	x
c1nc(NCc2ccc3c(c2)OCO3)c2cc(-c3ccc4c(c3)OCCO4)ccc2n1	48.6	-2.2	-23.3	-10.1	50.2	x
COc1ccc2c3c(n(C)c2c1)[C@@H](CO)N(C(=O)C1CCOCC1)CC31CCN(Cc2cccc(F)c2)CC1	x	x	x	x	69.9*[16.7 µM]	x
CC1(C)Cc2c(sc3c2c(=O)n(Cc2ccccc2)c2nncn32)CO1	x	-0.3	7.2	54.0*	x	1.5
CC(=NNC(=S)Nc1ccccc1Cl)c1ccccn1	71.0*	-11.4	90.3*	57.2*	63.0*	9.4
CC(C)Cc1nc2oc3c(NCc4cccnc4)ncnc3c2c2c1CCC2	x	8.6	24.7	5.3	-9.3	1.6
C[C@@H]1CN([C@H](C)CO)C(=O)c2cc(NS(=O)(=O)c3ccccc3)ccc2O[C@@H](C)CCCCO[C@@H]1CN(C)Cc1ccc2c(c1)OCO2	21.8	x	x	x	3.5[16.7 µM]	x
C[C@@H](NC(=O)C[C@H]1CC[C@@H]2[C@H](COC[C@H](O)CN2C)O1)c1ccccc1	3.5	x	x	x	-4.4[16.7 µM]	x
CSc1cccc2sc(NC(=O)C3=COCCO3)nc12	x	6.9	-42.2	-8.7	-26.6	-4.1
CC(Oc1ccc2ccc(=O)oc2c1)C(=O)NCCN1CCOCC1 (stereo not drawn)	-19.9	0.7	-4.3	-1.7	65.4*	-5.4
Cc1c(C(C)C)c(=O)n(-c2ccc(S(=O)(=O)N3CCOCC3)cc2)n1C	2.2	0.7	-5.4	0.5	4.8	-0.1
COc1cccc(-c2nnc3sc(C4CCCCC4)nn23)c1	x	-11.3	-7.7	44.7*	122.8*	-2.1
Cc1ccc(-c2[nH]ncc2CNCCc2cnn(-c3ccccc3)c2)cc1C	10.0	-1.4	33.7	0.4	66.4*	x
CC(C)(C)OC(=O)NCc1ccc(CNC(=O)c2[nH]cnc2C(=O)N[C@@H](Cc2ccccc2)C(=O)OC(C)(C)C)cc1	76.1*	4.2	17.9	-3.2	44.0	x
COc1ccc(S(=O)(=O)N(C)C[C@H]2OCCCC[C@H](C)Oc3ccc(NS(=O)(=O)c4cccs4)cc3C(=O)N([C@H](C)CO)C[C@H]2C)cc1	-6.3	x	x	x	-42.1[16.7 µM]	x
C[C@@H]1CN([C@@H](C)CO)C(=O)c2cccc(N(C)C)c2O[C@@H]1CN(C)Cc1ccc(Cl)c(Cl)c1	33.5	x	x	x	10.6[16.7 µM]	x
CC(=O)c1ccc(NC(=O)CSc2nc(N3CCOCC3)nc(N3CCOCC3)n2)cc1	-90.4	x	-63.2	-10.4	-5.3	-0.8
COc1ccc(OC)c(NC(=O)c2cc(-c3cc(Cl)ccc3O)n[nH]2)c1	26.0	-2.1	28.2	-27.7	55.2*	0.7
CCCCOCCCNC(=O)C[C@@H]1C[C@@]2(C(=O)OCC)CCC=C2N(Cc2ccc3c(c2)OCO3)C1=O	9.8	x	x	x	-30.0	x
C[C@@H]1CCCCO[C@@H](CN(C)Cc2ccc(Cl)c(Cl)c2)[C@@H](C)CN([C@@H](C)CO)C(=O)c2cc(NS(=O)(=O)c3ccc(Cl)cc3)ccc2O1	29.4	x	x	x	x	x
O=C(N[C@H]1C=C[C@@H](CC(=O)N2CCc3ccccc3C2)O[C@H]1CO)C1CC1	3.7	x	x	x	23.8[16.7 µM]	x
C[C@H]1CN([C@@H](C)CO)C(=O)c2cc(NS(=O)(=O)c3ccccc3)ccc2O[C@H]1CN(C)S(=O)(=O)c1cccs1	35.6	x	x	x	31.0[16.7 µM]	x
CCC(=O)N[C@@H]1CC[C@H](CC(=O)NCCN2CCCCC2)O[C@@H]1CO	-1.4	x	x	x	8.9[16.7 µM]	x
Cc1noc(C)c1S(=O)(=O)N(C)C[C@H]1Oc2ccc(NC(=O)NC3CCCCC3)cc2CC(=O)N([C@H](C)CO)C[C@@H]1C	1.0	x	x	x	2.0[16.7 µM]	x
SMILES	PAX8 reporter	N-glyco inh	Shn3 3UTR inh	LMP1 NFkB inh	Env fusion inh	NSD2 inh
O=C(Cc1ccc(Nc2nc3ccc(Br)cc3[nH]2)cc1)NCCc1cccs1	-14.2	-4.3	15.9	3.9	60.8*	x
CCN1CCN(c2ccc(NC(=O)c3ccc([N+](=O)[O-])o3)cc2Cl)CC1	83.3*	-12.0	67.5	-37.3	-435.1	7.3
c1ccc(-c2nn(-c3ccccc3)[n+](-c3ccccc3)n2)cc1	77.0*	-2.0	36.9	0.1	42.9	1.2
CCOC(=O)C1=C(C)N=c2s/c(=C/c3cccc([N+](=O)[O-])c3O)c(=O)n2C1c1cc(OC)c(OC)c(OC)c1 (stereo not drawn)	9.9	1.5	-6.4	1.1	-29.4	49.0
O=C(C[C@H]1CC[C@@H]2[C@H](COC[C@@H](O)CN2C(=O)C2CCCC2)O1)NCc1ccncc1	-32.6	x	x	x	x	x
Cc1ccccc1NC(=O)c1c([N+](=O)[O-])c(C(C)(C)C)nn1C	1.1	0.3	16.7	55.3*	36.5	-1.7
COc1ccccc1C=NN=Cc1ccccc1O	-74.9	-1.6	-24.0	83.3*	-51.1	-5.9
C[C@H]1CN([C@@H](C)CO)C(=O)Cc2cc(NS(=O)(=O)c3ccc(Cl)cc3)ccc2O[C@H]1CN(C)S(=O)(=O)c1ccc(F)cc1	16.5	x	x	x	15.4[16.7 µM]	x
CC(C)C#Cc1ccc2c(c1)O[C@H](CN(C)C(=O)NC(C)C)[C@H](C)CN([C@@H](C)CO)S2(=O)=O	14.1	x	x	x	-38.8[16.7 µM]	x
O=C(O)c1cnccn1	-26.4	1.8	-18.4	-2.3	-4.7	x
C[C@H](O)[C@@H]1C(=O)N2CCc3ccc(-c4ccccc4)cc3[C@@H]2C[C@@H]1N(C)C(=O)NC1CCCCC1	22.5	-0.1	-0.4	2.6	-4.6	x
CCOCCOC(=O)c1[nH]c2c(c1C)C(=O)CC(c1cccs1)C2 (stereo not drawn)	59.8	16.0	-7.5	-1.2	-73.7	x
C/C(=N\NC(=O)c1ccc(F)cc1)c1ccccn1	62.5*	-15.8	89.0*	4.9	-14.3	35.9
O=C(C[C@@H]1CC[C@H]2[C@@H](COC[C@H](O)CN2Cc2cccc(C(F)(F)F)c2)O1)NCc1ccc(Cl)cc1	46.8	x	x	x	67.5*[16.7 µM]	x
c1ccc(/N=C2\N=C(Nc3ccccn3)c3ccccc32)nc1	79.0*	1.8	84.0	30.7	11.7	-0.4
O=C(Nc1ccc(N2CCN(C(=O)c3ccccc3)CC2)cc1)c1ccc2c(c1)OCO2	-6.6	-8.5	21.9	5.2	4.7	-2.2
C[C@@H]1CN([C@H](C)CO)C(=O)c2cccc(NC(=O)Nc3cccc4ccccc34)c2O[C@@H]1CN(C)S(=O)(=O)c1ccc(Cl)cc1	84.3*	x	x	x	x	x
CCOC(=O)c1cnc2ccc(OCC)cc2c1NCc1ccccc1OC	9.5	-5.0	69.0	33.7	94.5*	-1.6
O=C(C1CC(=O)N(c2ccc3c(c2)OCCO3)C1)N1CCN(Cc2ccccc2F)CC1 (stereo not drawn)	-0.4	-1.0	15.6	69.6*	-9.0	1.9
C[C@@H]1CN([C@@H](C)CO)C(=O)CCCn2cc(nn2)CO[C@H]1CN(C)S(=O)(=O)c1ccc(Oc2ccccc2)cc1	0.5	x	x	x	-11.0[16.7 µM]	x
